Laboratory results reported in publication PMC13494018.
A number with no mark means an inactive call. No rule for the calls is given here.

Molecular target: VTCN1, Q7Z7D3
Sequence (Q7Z7D3 whole entry): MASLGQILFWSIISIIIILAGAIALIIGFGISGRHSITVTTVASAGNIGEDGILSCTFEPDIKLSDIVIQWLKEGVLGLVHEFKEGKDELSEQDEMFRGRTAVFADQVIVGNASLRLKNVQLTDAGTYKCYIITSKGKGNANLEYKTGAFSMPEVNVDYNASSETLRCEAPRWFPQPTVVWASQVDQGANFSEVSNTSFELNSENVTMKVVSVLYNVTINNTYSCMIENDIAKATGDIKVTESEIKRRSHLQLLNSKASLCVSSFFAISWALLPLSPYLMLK

Binder | binding in a display sort
d4r4_design_ppi_491_dldesign_0_cycle1_af2pred (protein) SANKELADAIKEAAKEAQAAANAAKEAYADDPAKAKEFADKMEKKIDEAHNSDLETAKKIAEEAKKEKEKAKAALKKAKA | not found
d4r4_design_ppi_481_dldesign_0_cycle1_af2pred (protein) MADEASAEIRLENAKDAAKIWIKKVEKIDPELAKEYAAKMKEAAKKPDKEGAKKAREIAKEVKKKAEELEKKAKEKEEEKKKEEEEK | not found
d4r5_design_ppi_48_dldesign_0_cycle0_af2pred (protein) KAEELFKKGLELVKEGIESEDKEKGKELVKKGSVLFREGLLEKYSEEPASEVVKIAQKIHEEWEKLLEEEFKKK | not found
d4r4_design_ppi_471_dldesign_0_cycle0_af2pred (protein) EEAEKVAKEAREVGKEAAEAGLKKTAAEAFAAANRVRAALAFKKANPEKGQPILEEEVKEAKEVIEKAKKEIAAKKAAA | not found
d4r4_design_ppi_411_dldesign_0_cycle1_af2pred (protein) SAAEVAALEKAARAAIAAALAAAKAALADPSTLAEQKKAAEAALAAAREAAAAARWKDYEVGEALRKELAAAEKEVKATIAEAQKKKE | not found
d4r4_design_ppi_490_dldesign_0_cycle1_af2pred (protein) AEVEKEAKKAATEAREAVAELRGLAQEAKLKGVEEAKKVAEEAIKEASALLKEAAKEKDPEKALKLAKEAYKVAKEAIKKAKKLLE | not found
d4r5_design_ppi_37_dldesign_0_cycle0_af2pred (protein) GGAVDQVVDNVAKAVGAEAGARIRAAYEEGPEKAIATLEELAARLAAEDPELGAKAAKAARVLRSIVEDEKR | not found
d4r4_design_ppi_439_dldesign_0_cycle1_af2pred (protein) AEEEERERRVREAAEWLVEAPVRLANEAALRAGELAGDSDLALEIQALNNYNREEGARAALASPAREVVAEATEEVRRRREAERAAA | not found
d4r4_design_ppi_486_dldesign_0_cycle0_af2pred (protein) MEETIERAKEAAREALEAAREAAKKNAADPEKVKKLAELAQKAQEARAEALAKPEKAEEALKRIEEYLKEAKEILE | not found
d4r4_design_ppi_471_dldesign_0_cycle1_af2pred (protein) EEAKKVAEEAKKVGKEAAKAGLEKLAAEAFEASYKVKAAYDFYKKNPEKGKEILEEEVKEAKKVIEKAKKEIKKAKAKA | not found
d4r4_design_ppi_486_dldesign_0_cycle1_af2pred (protein) MEEVVKKAEEAAKKAVEAAREAAKKNAADPEKVKYLAELAQEALEARAVALAKPELAEEELKKIEEKRKKAEEILA | not found
d4r5_design_ppi_34_dldesign_0_cycle0_af2pred (protein) EEEKKEAAKKAAELIERAIEAAKTEGKEYGIIYMEAAVEAAKKVGLGEKAKEALKALEKDEEEGIKLAKELREEFEKLI | not found
d4r5_design_ppi_25_dldesign_0_cycle0_af2pred (protein) EKEEALKKAANIIQKMREEGTAGINEAKVSGSKEIAKEAIKKAEELAKKALEEASKATPEDYEKAKEKVKRILERLKKEAEKVIKE | not found
d4r5_design_ppi_20_dldesign_0_cycle1_af2pred (protein) MNLEELKKKVKEYTKELGKKAGVSEEEIKELAELAAEAASLSSDTTKEVLEDYAKESSEKVAKVAKETAEYAIEIKKKAR | not found
d4r5_design_ppi_34_dldesign_0_cycle1_af2pred (protein) EEEKLKAAEAAARNLKLAIEAAKTEGKEYGILYMESAVQAGEIVGLGEKVKETKEALEKNPEEGIKLAEELKKEFEAIV | not found
d4r5_design_ppi_7_dldesign_0_cycle1_af2pred (protein) EESKELRIKAISLLSSAAFYAKTLGPEGKYFEKAAELALTDLEKAIEEAKKALKAAEKLDKELAKRVEKAIEYLKKALE | not found
d4r4_design_ppi_490_dldesign_0_cycle0_af2pred (protein) AKTEEEAKKAATEASEAVADLRGYEQEAKIKGNEEAAKVAKEAIKEAAKLAKEAAASKDPKEALKLAKEALKVAKKAIEEVKKLLE | not found
d4r5_design_ppi_19_dldesign_0_cycle0_af2pred (protein) MEEKLKEAAKKVQEAYQLAAENKEKREELRELAKKARESLKEAEKAYKEGKEEEAEKYLEKSFEYNKEAEELYKKTKKEKEEKEKK | not found
d4r5_design_ppi_25_dldesign_0_cycle1_af2pred (protein) EEKEAVKKAAKIIQEMREKGLELIHEAKIKGSKEIAEEGIKKAEELGKKALEAAEKASPEERKKVEEKVEKTLKRIKEEAEKVIKE | not found
